In PubChem BioAssay AID1446 (The Scripps Research Institute Molecular Screening Center, 2008):
Screen size: about 220,000 compounds; about 2,400 (1.1%) were called active.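 How the source made its calls: active means inhibition above the campaign mean plus 3 SD over all tested compounds (cut at about 24% in these data); inactive means the rest.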 The full list was thinned out, with actives kept by preference.

Experiment: viability loss in Ba/F3 EpoR-JAK2V617F cells – cell-based, luminescence, JAK2V617F inhibitor project, primary screen (AID 1446);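 further: cytokine-independent growth of Ba/F3 cells driven by EpoR plus mutant JAK2; 0% = DMSO-treated cells and 100% = JAK inhibitor I control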
Conditions: ATP luminescence, at 5.6 µM, hits give high values

Structure (SMILES) | inhibition
CC(C)CCN1CCN(C/C=C/c2ccco2)CC1CCO (configuration not stated) | -3.77% (inactive)
COc1ccc(NS(=O)(=O)c2ccc(NC(=O)c3ccc(N(C)S(C)(=O)=O)cc3)cc2)cc1 | 22.6% (inactive)
C=CCOC(=O)C1=C(C)NC(SCC(=O)OCC)=C(C#N)C1c1ccc(C)cc1 (configuration not stated) | -0.33% (inactive)
COc1ccc(/C=C/CN2CCCC(C(=O)c3cc(F)ccc3F)C2)cc1 (configuration not stated) | 0% (inactive)
O=C(O)/C=C/c1ccc2c(c1)OCCO2 | 0.26% (inactive)
CN(NC(=O)c1ccccc1)c1nc2ccccc2nc1C(F)(F)F | -2.71% (inactive)
CSc1ccc(CN2C(=O)NC3(CCCCCC3)C2=O)cc1 | -4.13% (inactive)
COCCn1c(SCC(=O)c2[nH]c(C)c(C(C)=O)c2C)nc2ccccc2c1=O | 1.81% (inactive)
Cc1cc(N/N=C\c2ccc(Br)cc2)nc(-n2nc(C)cc2C)n1 | -1.35% (inactive)
O=C(CSc1nnc(SCc2ccc(F)cc2)s1)Nc1ccc(C(=O)O)cc1 | -3.83% (inactive)
COc1ccc(S(=O)(=O)N(CC(=O)N/N=C/c2ccccc2C(=O)O)c2ccccc2OC)cc1 | -2.32% (inactive)
Cn1c(-c2ccc(F)cc2)cnc1SCC(=O)NNC(=O)Cc1ccccc1 | 0.3% (inactive)
CCCOC(=O)c1[nH]c2c(c1C)C(=O)CC(c1cccs1)C2 (configuration not stated) | 74.3% (active)
Cc1ccc(NC(=O)CN(C)Cc2ccc(F)cc2)c([N+](=O)[O-])c1 | -2.86% (inactive)
CCOC(=O)C1=C(c2ccc(OC)cc2)C(=O)c2ccccc2C1=O | 46.9% (active)
CSCC(=O)N1CCCC(C(=O)c2cc(F)ccc2F)C1 (configuration not stated) | 67.6% (active)
Cc1cc(Oc2ccccc2)nc(N2CCOCC2)n1 | 1.31% (inactive)
CCC1CCCCN1CCCNC(=O)c1cc2c(Cl)nc3ccccc3c2s1 (configuration not stated) | 58.8% (active)
CC(=O)NC(Cc1ccc(F)c(F)c1)C(=O)NC1CCN(c2nnnn2-c2ccccc2)CC1 (configuration not stated) | 1.68% (inactive)
CON(C)S(=O)(=O)c1ccc2c(c1)NC(=O)C1CCCN21 (configuration not stated) | 1.23% (inactive)
CCC1CCCCN1CCCNC(=O)Cn1nc(-c2ccccc2)ccc1=O (configuration not stated) | -2.73% (inactive)

Structure (SMILES) | inhibition
CCOC(=O)c1c(-c2ccc(C)cc2)csc1/N=C(\C)C1=C(O)c2ccccc2C1=O | -3.38% (inactive)
Cc1nccn1CC(=O)N/N=C/c1ccc(O)c(O)c1 | -3.5% (inactive)
O=C(/C=C/c1ccc(OCc2c(F)cccc2Cl)cc1)N1CCOCC1 | 64.4% (active)
Cc1ccc(NC(=S)N(CCN2CCCCC2)Cc2ccco2)cc1C | -2.95% (inactive)
COc1ccc(/C=C2/SC(=O)N(CCCCCC(=O)Nc3ccccc3C(=O)O)C2=S)cc1 | -2.34% (inactive)
Cc1coc(C)c1C(=O)CC1(O)C(=O)N(C)c2ccc(Cl)cc21 (configuration not stated) | 2.68% (inactive)
O=C(Cc1ccc2c(c1)CCCC2)Nc1ccccc1Cl | 3.77% (inactive)
COc1ccc(-n2nnnc2-c2nc3ccccc3s2)cc1 | -2.25% (inactive)
COc1ccc(S(=O)(=O)NC(C)C)cc1C(=O)NC1CCCCC1 | -1.5% (inactive)
O=C(c1cn(-c2ccccc2)nc1-c1cc2ccccc2oc1=O)N1CCOCC1 | -0.6% (inactive)
Cc1noc(C)c1COc1cccc(C(=O)Nc2cccnc2)c1 | -0.6% (inactive)
Cc1cc2c(cc1C)[n+](C)cn2CC(O)COCC1CC=CCC1 (configuration not stated) | 44.4% (active)
CCOC(=O)c1ccc(NC(=O)Cn2cnc3cc(C)c(C)cc32)cc1 | 47.2% (active)
O=C(NNC(=O)c1ccccc1[N+](=O)[O-])Nc1ccccc1C(F)(F)F | -0.76% (inactive)
Cc1ccc(NC(=S)N(Cc2ccco2)C(C)c2cccs2)cc1 (configuration not stated) | 3.37% (inactive)
CC1(C)OC(=O)C(=CSc2ccc(C(C)(C)C)cc2)C(=O)O1 | -1.81% (inactive)
COc1cc(OC)c(C(=O)NC2CC(C)(C)NC(C)(C)C2)cc1OC | -0.48% (inactive)
CCCn1c(NC(=O)C23CC4CC(CC(O)(C4)C2)C3)nc2ccccc21 | 53% (active)
COc1ccc(-c2csc(Nc3ccc(O)cc3)n2)cc1 | 65.8% (active)
CC1(C)C2CC=C(/C=N/NC(=O)c3ccc(Cl)cc3)C1C2 (configuration not stated) | -0.76% (inactive)
C=CCNC(=O)CSc1nc2scc(-c3ccco3)c2c(=O)n1CC=C | -2.22% (inactive)

Structure (SMILES) | inhibition
CCOc1cccc(-n2nnnc2-c2ccc(OC)cc2)c1 | 62.5% (active)
Cc1ccc(NC(=O)CC2S/C(=N/N=C3\CCCc4ccccc43)NC2=O)cc1 (configuration not stated) | -2.25% (inactive)
Cc1ccc(NC(=S)N(CCCN2CCC(C)CC2)Cc2ccco2)cc1 | 25.4% (active)
COc1ccc(NC(=O)CN2C(=O)CSC2=O)cc1 | -1.19% (inactive)
COc1ccc(CS(=O)/C(Cl)=C(/Cl)C(=O)Nc2ccc(OC)nc2)cc1 (configuration not stated) | 101% (active)
CC(=O)c1ccc(NC(=O)CSC(=S)N2CCCC2)cc1 | -0.78% (inactive)
Fc1ccc(COc2ccc(-c3nnco3)cc2)cc1 | -2.6% (inactive)
COc1ccc2nc(Nc3nc4ccc(NC(C)=O)cc4s3)sc2c1 | -4.43% (inactive)
CCCN(CCC)S(=O)(=O)c1ccc(C(=O)NNC(=O)c2cc(OC)c(OC)c(OC)c2)cc1 | -3.01% (inactive)
O=C(CN1CCCCC1)Nc1ccccc1Cl | 1.81% (inactive)
COc1ccc(NC(=S)NCCNC(C)=O)cc1 | -1.93% (inactive)
COC(=O)COc1cccc2c(=O)n(CC(=O)NCCc3ccc(OC)c(OC)c3)ccc12 | -2.26% (inactive)
Cc1cccc(-[n+]2c(-c3cccc(Br)c3)[nH]c3nc4ccccc4nc32)c1 | -1.46% (inactive)
CC(=O)c1ccc(N2CCN(S(=O)(=O)c3c(C)[nH]c(=O)[nH]c3=O)CC2)cc1 | 2% (inactive)
COc1ccc(N=Nc2ccc(O)c(P(=O)(c3ccccc3)c3ccccc3)c2)cc1 | -0.59% (inactive)
Cc1nn(-c2ccccc2)c(NC(=O)c2cccs2)c(-c2ccc(Cl)cc2)c1=O | -2.34% (inactive)
COc1ccc(N2CCN(Cc3cc(=O)oc4ccc5ccccc5c34)CC2)cc1 | 0.19% (inactive)
COc1cc2c(cc1OC)CN(C(=O)c1cc(=O)c3ccccc3o1)CC2 | 15.9% (inactive)
CC1(C)C2CC=C(/C=N/NC(=O)C3CC3)C1C2 (configuration not stated) | -1.08% (inactive)
Cc1oc2c(c1C(=O)N1CCOCC1)C(=O)c1ccccc1C2=O | 3.99% (inactive)
